Screening data deposited in PubChem by several laboratories.
HIF-2a block: blocks HIF-2a reporter activity; 786-0 RCC cells HIF-2a reporter, luciferase luminescence, overnight; inhibition, % at 18.8 µM; hit rate 0.72% among 360,000;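 active means inhibition of the luminescence signal of 40% or more relative to plate controls, in a single-dose primary screen at 18.75 µM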
EBV LMP1 NFkB: inhibitors of Epstein-Barr LMP1-induced NF-kappaB reporter | LMP1-induced NF-kappaB luciferase reporter cells, luminescence | inhibition, % at 12.5 µM | hit rate 0.69% among 350,000; in the data active means inhibition above about 41%
Shn3 3UTR inh: inhibitors of Schnurri-3 3'UTR reporter in osteoblasts; Clone20 osteoblast Shn3 3'UTR firefly luciferase, 24 h; inhibition, % at 12.5 µM; hit rate 0.52% among 360,000; AID 588674;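 active means mean inhibition of at least 75% with every replicate also reaching 75%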
Peg3 promoter: reduces Peg3 promoter-driven luciferase expression in HeLa; HeLa PEG-Prom luciferase reporter, luminescence, overnight; inhibition, % at 20 µM; hit rate 1.7% among 360,000; AID 588405;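 active means inhibition of at least 50% at 20 µM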
MITF TRPM1 inh: reduces MITF-dependent TRPM1 promoter luciferase signal | SK-MEL-5 TRPM1 promoter luciferase, 24 h | inhibition, % at 12.5 µM | hit rate 0.83% among 330,000 | AID 488899;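 active means mean inhibition across replicates of 60% or more, whatever share of single replicates reaches that level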
PAX8 inh HTS: lowers PAX8-driven luciferase in RMG-I cells | inhibition, % at 12.6 µM | hit rate 1.2% among 360,000 | RMG-I TPO-luciferase reporter, SteadyGlo, 24 h;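 active means mean replicate inhibition at least 60% with every replicate also reaching 60%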;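 further: luciferase light reporting Pax8 driven TPO promoter activity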
Hits are given with their value; . = inactive; ? = inconclusive; / = not tested or not shown. Shown are actives, neighbours in structure and some others; about 2.8% of the full set was active somewhere.

SMILES	HIF-2a block	EBV LMP1 NFkB	Shn3 3UTR inh	Peg3 promoter	MITF TRPM1 inh	PAX8 inh HTS
O=C1C=CC(=O)N1CCCCCCN1C(=O)C=CC1=O	/	/	/	/	/	109
Oc1c(C(c2ccc(Cl)cc2)N2CCCC2)cc(Cl)c2cccnc12 (centres undefined)	.	.	.	.	.	70.4
CC(C)(C)C(=O)Nc1ccc(Sc2ccc([N+](=O)[O-])cc2)cc1	.	.	.	.	.	.
COc1ccc(CN(C)C[C@H]2OCCCC[C@@H](C)Oc3ccc(NC(=O)CCCN(C)C)cc3C(=O)N([C@@H](C)CO)C[C@@H]2C)cc1	/	/	/	/	/	.
CCOc1ccc(N(CC(=O)N2CCc3ccccc32)S(=O)(=O)c2c(C)noc2C)cc1	.	47	.	.	.	.
CNC[C@@H]1Oc2ncc(-c3cccc(C(=O)N(C)C)c3)cc2C(=O)N([C@@H](C)CO)C[C@@H]1C	/	/	/	/	/	.
Cc1c(C#N)c(NC(=O)CCl)n(Cc2ccc(F)cc2)c1C	.	.	.	58	66	.
O=C(NC1CCCc2ccccc21)C1CCN(S(=O)(=O)c2cccc(C(F)(F)F)c2)CC1 (centres undefined)	.	.	.	.	.	70
COc1ccc(OC)c(NC(=O)COC(=O)c2c3c(nc4ccccc24)CCCC3)c1	.	.	90	78	.	/
CCC1CCCCN1C(=S)NN=C(C)c1ccccn1 (centres undefined)	/	/	/	/	/	.
CC(=O)N(C)C[C@@H]1OCc2ccccc2-c2ccccc2C(=O)N([C@@H](C)CO)C[C@H]1C	/	/	/	/	/	.
Cc1nc2c(c(C)nn2-c2ccccc2)c(C)c1CCC(=O)Nc1ccc(CN2CCCC2)cc1	.	.	.	55	.	.
C[C@@H]1CN([C@@H](C)CO)C(=O)c2cc(NC(=O)Nc3ccccc3)ccc2O[C@H]1CN(C)C(=O)Nc1cccc2ccccc12	.	58.2	.	.	.	/
C[C@@H]1CN([C@H](C)CO)C(=O)c2ccccc2-c2ccccc2CO[C@H]1CN(C)C(=O)[C@@H]1CCCN1C	/	/	/	/	/	.
COc1ccccc1N1CCN(c2ccc(-c3ccccc3)nn2)CC1	.	70	.	.	.	/
CCC[C@@H](CN[C@@H](CNC)C(C)C)NCCCCc1ccccc1	.	.	.	59	90	.
CN(C)C(=O)C[C@@H]1C=C[C@@H](NC(=O)C2CCC2)[C@H](CO)O1	/	/	/	/	/	.
O=C(C[C@@H]1CC[C@@H]2[C@H](COC[C@H](O)CN2Cc2cc(F)ccc2F)O1)NCc1ccccc1	/	/	/	/	/	.
Cn1c(=O)n(CCc2ccccc2)c(=O)c2c1nc1n2CCCN1CCc1ccccc1	.	.	.	69	.	/
O=C(O)c1cc2ccccc2c(N=Nc2cccnc2)c1O	73	.	.	55	?	/
C[C@H]1CN([C@@H](C)CO)C(=O)c2cc(NC(=O)Nc3ccc4c(c3)OCO4)ccc2O[C@H]1CN(C)C(=O)Nc1ccc2c(c1)OCO2	/	/	/	/	/	.
CNC(=O)C[C@@H]1CC[C@H]2[C@H](COc3ccc(NC(=O)Nc4ccc(F)cc4)cc3C(=O)N2C)O1	/	/	/	/	/	.
Oc1ccc(C[C@H]2CN([C@@H](Cc3cccc(O)c3)CN3CCC[C@@H]3CN3C(=S)NC[C@@H]3Cc3ccccc3)C(=S)N2CC2CCCCC2)cc1	.	/	.	105.0	/	74.9
COc1ccc(/C=C2\SC(=S)N(CCC(=O)Nc3ccc(C(=O)O)cc3)C2=O)cc1	.	.	.	.	.	.
CS(=O)(=O)Nc1ccc2c(c1)[C@@H]1C[C@@H](CC(=O)NCc3ccc(-c4ccccc4)cc3)O[C@@H](CO)[C@@H]1O2	/	/	/	/	/	81.9
SMILES	HIF-2a block	EBV LMP1 NFkB	Shn3 3UTR inh	Peg3 promoter	MITF TRPM1 inh	PAX8 inh HTS
CN=c1scc(-c2ccco2)n1/N=C/c1ccc(O)c(O)c1	.	.	90.1	.	.	.
COc1ccc(-c2noc3c2-c2nc(-c4ccc(Br)cc4)sc2CC3)cc1	.	.	.	.	.	.
COc1cc(OC)c(CN2CCc3c([nH]c4ccccc34)C2)cc1Br	.	75	.	.	.	.
N/C(=N\OC(=O)c1cccc(C(F)(F)F)c1)c1cnccn1	.	.	.	.	.	.
CCS(=O)(=O)N1CCC2(CC1)CN(Cc1ccccc1OC)[C@H](CO)c1c2c2ccc(OC)cc2n1C	/	/	/	/	/	.
O=C(NC1CCCCC1)N1CC(=O)N2[C@@H](CO)[C@@H](c3ccc(-c4ccccc4)cc3)[C@@H]2C1	/	/	/	/	/	.
COc1ccc2cc1Oc1ccc(cc1)C[C@H]1c3c(cc4c(c3Oc3cc5c(cc3OC)CCN(C)[C@@H]5C2)OCO4)CCN1C	.	.	.	87	63	.
Cc1ccc(-c2ccc([C@H]3[C@H](CO)N4CCCCN(C(=O)c5ccc(F)cc5)C[C@@H]34)cc2)cc1	/	/	/	/	/	.
COc1cc(-c2cc(OC)c3c(C)oc(C)c3c(=O)c2)ccc1O	.	.	.	.	.	/
CCCc1ccc(-c2cc(C(=O)N/N=C/c3ccc([N+](=O)[O-])o3)c3ccccc3n2)cc1	.	58	.	.	.	/
C/C=C/c1ccc([C@H]2[C@@H](CO)N(C(=O)CN(C)C)C23CN(C(=O)C2CCC2)C3)cc1	/	/	/	/	/	.
COc1ccc(-c2nn(-c3ccccc3)cc2C(=O)N/N=C/c2ccc([N+](=O)[O-])o2)cc1	.	.	.	.	90	.
Oc1ccc(C[C@H]2CN([C@@H](Cc3ccc(O)cc3)CN3CCC[C@@H]3CN3C(=S)NC[C@@H]3Cc3ccccc3)C(=S)N2CC2CCCCCC2)cc1	.	/	.	100.7	/	88.6
COc1ccc(/C=N\NC(=O)c2ccccc2OC)cc1COc1c(F)c(F)c(F)c(F)c1F	.	.	.	.	.	64
CCN(CC)CCNC(=O)c1nn(-c2ccc(Cl)cc2)c2c1CCc1cc(OC)ccc1-2	.	.	.	94	.	.
CCCNC(=O)C[C@H]1CC[C@H]2[C@@H](COC[C@@H](O)CN2C(=O)Nc2ccccc2OC)O1	/	/	/	/	/	.
CCOC(=O)Cc1csc(/N=C/c2c(O)n(-c3ccc(C)c(C)c3)c(=O)c3ccccc23)n1	.	.	.	.	66	.
O=C(N[C@@H]1CC[C@H](CCNS(=O)(=O)c2ccccc2)O[C@H]1CO)c1cccnc1	/	/	/	/	/	.
C[C@@H]1CN([C@@H](C)CO)S(=O)(=O)c2ccc(/C=C/c3ccccc3)cc2O[C@@H]1CN(C)Cc1ccc(C(=O)O)cc1	.	55	.	.	/	.
CN(C)CC(=O)N1[C@@H](C#N)[C@@H](c2ccc(-c3cccc(C(=O)N(C)C)c3)cc2)[C@@H]1CO	/	/	/	/	/	.
CC(C)COC(=O)N(C)C[C@H]1OCc2ccccc2-c2ccccc2C(=O)N([C@@H](C)CO)C[C@@H]1C	/	/	/	/	/	.
CC(=O)Nc1ccc2c(c1)C(=O)N(C)[C@H]1CC[C@@H](CC(=O)NCCCN3CCOCC3)O[C@@H]1CO2	/	/	/	/	/	.
N#Cc1cccc(NC(=O)c2nc(-c3ccccc3)n(-c3ccccc3)n2)c1	.	.	.	.	.	.
